# Reference: ChEMBL document CHEMBL3988442, “University of Dundee, Small-Polar-MMV Screening Library” (2021)
# Key:
# [1] = molecular target: T1, Aspartate--tRNA(Asp/Asn) ligase (Mycobacterium tuberculosis (strain ATCC 25618 / H37Rv)) (UniProt P9WFW3); test: Assay for Asp RNA synthetase-1 from Mycobacterium tuberculosis; assay type: functional; parameters: scale not given: direction of the effect not stated beside the values; details: 30 µM; note: in the data most compounds retested in dose-response had high values
# T1 sequence (whole entry): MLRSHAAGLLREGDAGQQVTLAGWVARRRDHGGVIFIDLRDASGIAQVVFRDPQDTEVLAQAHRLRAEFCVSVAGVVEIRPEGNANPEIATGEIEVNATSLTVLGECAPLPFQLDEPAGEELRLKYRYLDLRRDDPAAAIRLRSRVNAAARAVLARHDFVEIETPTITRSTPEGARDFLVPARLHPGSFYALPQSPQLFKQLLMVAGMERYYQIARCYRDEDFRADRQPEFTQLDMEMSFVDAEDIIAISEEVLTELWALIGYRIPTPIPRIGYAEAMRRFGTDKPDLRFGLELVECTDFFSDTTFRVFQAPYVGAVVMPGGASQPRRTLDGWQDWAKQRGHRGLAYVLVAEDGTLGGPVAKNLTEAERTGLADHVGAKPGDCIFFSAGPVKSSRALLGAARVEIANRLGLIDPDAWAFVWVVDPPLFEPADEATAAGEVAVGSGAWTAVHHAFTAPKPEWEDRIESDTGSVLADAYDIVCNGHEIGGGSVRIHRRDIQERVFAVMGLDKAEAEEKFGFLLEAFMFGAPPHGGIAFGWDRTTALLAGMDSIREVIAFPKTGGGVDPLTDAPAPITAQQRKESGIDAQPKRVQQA
# [2] = molecular target: Shiga toxin 2 (Escherichia coli O157:H7) (UniProt P09385+P09386); test: E. coli 0.157:H7 Shiga Toxin SOP - stx2 screening assay; assay type: functional; parameters: scale not given: direction of the effect not stated beside the values; details: 30 µM
Compound,Percent Effect [1] [%],Percent Effect [2] [%]
Cc1ccc2c(c1)C1(CCNCC1)CN2C(=O)CN(C)C,-0.657,6.1
Cc1cc(C)n(CC2CCCN2C(=O)c2ccc3c(c2)OCO3)n1 (configuration not stated),-1.99,-23.4
CO[C@H]1CN(Cc2cccc(C#N)c2)[C@@H]2COC[C@H]12,4.8,-22.2
COc1cccc(N2CCN(CC(O)c3cc(C)sc3C)CC2)c1 (configuration not stated),0.432,6.38
O=C(Cn1c(=O)n(Cc2ccco2)c2ncccc21)Nc1ccccn1,8.2,3.73
CCOc1cc(C(=O)N2CCCC(c3cc(C(N)=O)[nH]n3)C2)ccn1 (configuration not stated),-1.21,25.9
Cc1cnn(CC2CCCN2C(=O)c2ccc3cc[nH]c3c2)c1 (configuration not stated),-4.26,1.09
O=S(=O)(c1cccnc1)N1CCN(CCn2ccnc2)CC1,-4.66,-38.1
O=C(NCc1cc(=O)n2c(n1)CN(CC1CCOC1)CCC2)C1CC1 (configuration not stated),-1,-24.3
CSc1ccc(NC(=O)Nc2ccc3c(c2)N(S(C)(=O)=O)CC3)cc1,-2.32,-21.8
Cc1nc(CO[C@@H]2CN(Cc3cnn(C)c3)[C@@H]3COC[C@@H]32)cs1,-6.31,-3.46
COc1c(CNCCNC(=O)Cc2ccc(F)cc2)c(C)nn1C,1.84,30.8
COC(=O)C1CCN(C(=O)c2ccc(NS(C)(=O)=O)c(C)c2)CC1,-2.94,-1.7
CCc1nc(C2CCCN2Cc2nc3ccccc3o2)no1 (configuration not stated),-0.404,9.5
CS(=O)(=O)N1CCN(C(=O)Cn2ccc3c(Cl)cccc32)CC1,-0.673,-16.5
Cc1cnn(CCNCc2nc(Cc3ccccc3)no2)c1,-1.23,25
CC(=O)N(C)c1nc(CN2CCOC(Cn3cccn3)C2)cs1 (configuration not stated),3.18,-10.3
Cc1nc(C)n(CC2CCCN2CCc2cccs2)n1 (configuration not stated),-0.678,-28.6
Cc1cnn(CC2CN(Cc3nc4ccccc4nc3C)CCO2)c1 (configuration not stated),-3.52,-0.0617
CC(C)N(C)Cc1cnc2n1CCN(CCc1ccccc1)C2,0.605,-27.2
COCc1nc(C(=O)N2CCCC2c2c(C)nn(C)c2C)cs1 (configuration not stated),-5.87,-13.6
NC(=O)C1CCN(C(=O)c2ccn(-c3ccc(F)cc3)n2)C1 (configuration not stated),9.24,3.03
CCOCCCC(=O)NCCC(=O)N1CCN(c2ccccn2)CC1,0.809,-65.6
Cc1nc(CN2CCOCC3(CCN(c4cccnc4)CC3)C2)cs1,1.87,-2.54
Cc1cc(C(=O)NCCn2nc3ccccn3c2=O)[nH]n1,-1.59,-43.7
CC(=O)N(Cc1ncc(C)o1)C1CCN(Cc2noc(C)n2)C1 (configuration not stated),5.42,4.63

Compound,Percent Effect [1] [%],Percent Effect [2] [%]
Cn1cccc1C(=O)N[C@@H]1CN(CC2CC2)[C@@H]2COC[C@@H]21,1.28,-3.7
COc1cc(C(=O)N2CCCS2(=O)=O)ccc1C,-7.63,-10.8
O=C(C[C@@H]1COC[C@H]2CN(Cc3ccc(F)cc3)C[C@@H]12)N1CCCCO1,3.14,-37.2
Cc1cnn(CCNCc2csc(-c3ccc(F)cc3)n2)c1,-1.03,13.4
CCN(C(=O)CS(=O)(=O)Cc1cc(Cl)c2c(c1)OCCCO2)C1CC1,-0.343,4.47
O=S(=O)(C1CC1)N1CCC2(COCc3cnc(N4CCOCC4)nc32)C1 (configuration not stated),-2.06,-56.7
CCOC(=O)c1sc2ccsc2c1CNC(=O)CC,1.08,-9.72
CC(=O)N1CCCN(C(=O)c2cnc3n[nH]c(C)c3c2)CC1,-0.871,19.4
Cc1cn2c(n1)CCC(NC(=O)c1cc(C(C)C)no1)C2 (configuration not stated),-4.01,-5.41
CCc1nc(C2CCCN2Cc2nnc(Cc3ccccc3)o2)no1 (configuration not stated),-0.231,6.08
CC(C)C1CN(c2ncccn2)CCC(=O)N1Cc1ccc(F)cc1 (configuration not stated),3.51,3.8
O=C1CN(Cc2nnc(-c3ccc(Br)cc3)o2)CCN1,-0.167,-95.1
COc1cc(N2C[C@@H]3COC[C@]3(COc3ccc(C#N)cn3)C2)ncn1,-1.45,11.9
O=C(Nc1cc(C(F)(F)F)c[nH]c1=O)c1ccco1,-2.75,5.24
Cc1cc(C(=O)N2CCC(c3nccn3Cc3ccncc3)CC2)no1,10.1,4.34
O=C(c1ccc2c(c1)COC2)N1CCN(CC2CC2)CC1,-0.514,-1.4
COCCN1CC[C@]2(CN(C(=O)c3cccs3)C[C@H]2C)C1=O,1.59,-8.13
CCn1ccnc1CN1C[C@@H](CN2CCCC2)[C@@H](CO)C1,-3.33,6.48
CCc1nc(C2CCCN2Cc2nc(CCOC)no2)no1 (configuration not stated),5.05,-11.9
Cc1nn(C)c(C)c1C1CCCN1C(=O)c1cc[nH]n1 (configuration not stated),-5.05,11.4
CCN1CCn2c(C)cnc2C12CCN(C(=O)CC(C)C)CC2,1.31,-0.923
CCOc1ccc(C#N)cc1NCC(=O)Nc1cc(C)no1,-5.54,-11.5
Cc1nn(C)c(Cl)c1C1CCCN1C(=O)c1nccnc1N (configuration not stated),-0.929,22.4
O=C(CCC1CC1)N1C[C@@H](CN2CCCC2)[C@@H](CO)C1,0.505,-35.6
O=C(C1COCCO1)N1CCN(Cc2ccc3c(c2)CCO3)CC1 (configuration not stated),1.71,8.81
